Article PMC5540273 (PLoS ONE, 2017)

Experiments:
Settings in all cases: concentration: 1 μM, replicates: in singlicate; n = 1
MRCKA = test system: MRCKA
MRCKB = test system: T1, MRCKB
T1 construct: gene CDC42BPB

MST1R = test system: MST1R
MST1 = test system: T2, MST1
T2 construct: gene STK4

MST2 = test system: T3, MST2
T3 construct: gene STK3

MST3 = test system: T4, MST3
T4 construct: gene STK24

MST4 = test system: MST4
MTOR = test system: MTOR
MUSK = test system: MUSK
MYLK2 = test system: MYLK2
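Note: KINOMEscan kinase panel screen.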

SMILES | %Inh (MRCKA) [%] | %Inh (MRCKB) [%] | %Inh (MST1R) [%] | %Inh (MST1) [%] | %Inh (MST2) [%] | %Inh (MST3) [%] | %Inh (MST4) [%] | %Inh (MTOR) [%] | %Inh (MUSK) [%] | %Inh (MYLK2) [%]
O=C(c1ccc(-c2cc(-c3c[nH]nc3-c3ccccn3)ccn2)cc1)N1CCCC1 [GW792479] | 24 | 0 | 0 | 0 | 0 | 11 | 0 | 14 | 9 | 0
OCCOCCn1ccc2ncnc(Nc3ccc(Oc4cccc(Cl)c4)c(Cl)c3)c21 | 0 | 0 | 0 | 0 | 0 | 0 | 0 | 46 | 0 | 0
Clc1cccc(-c2nc(Nc3ccncc3)c3ccccc3n2)c1 [GW873004] | 3 | 42 | 0 | 27 | 45 | 9 | 0 | 36 | 0 | 0
NC(=O)c1sc(-n2cnc3ccccc32)cc1OCc1ccccc1F [GSK1024306] | 17 | 0 | 9 | 0 | 0 | 0 | 0 | 19 | 0 | 7
Nc1nc(-c2ccccn2)c(-c2ccnc3ccccc23)s1 [GW548057] | 8 | 0 | 50 | 0 | 0 | 16 | 0 | 31 | 0 | 9
CCCc1ccc(S(=O)(=O)NC2CCN(c3ccnc(Nc4ccc(OC)cc4)n3)C2)cc1 (centres unmarked) [GSK1379737] | 10 | 0 | 39 | 65 | 0 | 0 | 0 | 28 | 9 | 0
Oc1ccc2ncnc(Nc3ccc(OCc4ccccc4)cc3)c2c1 [GI262866] | 12 | 0 | 13 | 59 | 0 | 0 | 0 | 11 | 17 | 0
CCc1nc(-c2cccc(N(C)S(=O)(=O)c3ccccc3)c2)c(-c2ccnc(Nc3ccc(N4CCN(C(C)=O)CC4)nc3)n2)s1 [GSK1645895] | 0 | 0 | 40 | 3 | 16 | 15 | 0 | 2 | 1 | 0
COc1ccc(Nc2nccc(N3CCC(NC(=O)c4cccc(NC(C)=O)c4)C3)n2)cc1 (centres unmarked) [GSK1379732] | 0 | 0 | 34 | 0 | 10 | 13 | 0 | 8 | 0 | 8
Cc1ccc(O)cc1Nc1cc(C(F)(F)F)nc2ccc(-c3ccncc3)cc12 [GW630823] | 0 | 0 | 19 | 0 | 44 | 18 | 0 | 0 | 0 | 4
Cl.Cn1ccc(-c2cccc(Nc3ccnc4cc(-c5nccs5)ccc34)c2)n1 [GW525701] | 37 | 0 | 29 | 0 | 0 | 0 | 0 | 35 | 0 | 0
O=C(Nc1ccccc1F)NC1CCN(c2ccnc(Nc3ccc(F)cc3)n2)C1 (centres unmarked) [GSK1379722] | 15 | 0 | 38 | 0 | 0 | 0 | 0 | 17 | 2 | 12
CC(C)(C)c1ccc(-n2cnc3c(N)ncnc32)cc1 [SKF-97263] | 0 | 3 | 17 | 13 | 18 | 0 | 0 | 15 | 0 | 0
FC(F)(F)c1ccc(-c2cc(-c3c[nH]nc3-c3ccccn3)ccn2)cc1 [GW599550] | 19 | 0 | 33 | 17 | 8 | 8 | 0 | 13 | 14 | 13
C[C@@H]1CCN(C(=O)CO)C[C@@H]1N(C)c1ncnc2[nH]ccc12 | 0 | 100 | 21 | 12 | 0 | 11 | 0 | 55 | 0 | 2
O=C(CCO)NCCn1ccc2ncnc(Nc3ccc(Oc4cccc(C(F)(F)F)c4)c(Cl)c3)c21 | 0 | 2 | 0 | 0 | 0 | 0 | 0 | 31 | 0 | 0
Fc1cccc(COc2ccc(Nc3ncnc4cc[nH]c34)cc2Cl)c1 | 10 | 0 | 30 | 16 | 19 | 23 | 0 | 0 | 10 | 0
